From PubChem BioAssay (NCI)
About 83,000 compounds went through this panel and 20% of them were active in at least one assay; those are over-represented in the sample as a whole.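 Values shown are percent growth following 48 h exposure of cells in 96-well plates to a single concentration of compound; below 10 was considered active.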 Values without a mark were called inactive. The source made the active and inactive calls.

How the values were obtained:
Test in all cases: NCI-60 one-dose screen, 48 h (100 = growth as untreated, 0 = no growth, -100 = all killed)
Conditions in all cases: 10 µM unless noted
SR leukemia = test system: SR leukemia
RPMI-8226 leukemia = test system: RPMI-8226 leukemia
OVCAR-8 ovarian = test system: OVCAR-8 ovarian
OVCAR-5 ovarian = test system: OVCAR-5 ovarian
OVCAR-4 ovarian = test system: OVCAR-4 ovarian
SK-OV-3 ovarian = test system: SK-OV-3 ovarian
IGROV1 ovarian = test system: IGROV1 ovarian
OVCAR-3 ovarian = test system: OVCAR-3 ovarian
HS 578T breast = test system: HS 578T breast
NCI/ADR-RES ovarian = test system: NCI/ADR-RES ovarian

Row | Compound | growth (SR leukemia) | growth (RPMI-8226 leukemia) | growth (OVCAR-8 ovarian) | growth (OVCAR-5 ovarian) | growth (OVCAR-4 ovarian) | growth (SK-OV-3 ovarian) | growth (IGROV1 ovarian) | growth (OVCAR-3 ovarian) | growth (HS 578T breast) | growth (NCI/ADR-RES ovarian)
1 | O=C1C2=C(CCN(Cc3ccccc3)C2)N2CCN=C2N1Cc1ccc(C(F)(F)F)cc1 | 49.5% | 19% | 17% | 56.9% | -4.49% (active) | 21% | 33% | 23.9% | 36% | 16.6%
2 | Nc1c(C(=O)c2ccccc2)nnc2ncnn12 | 94.6% | 101% | 107% | 121% | 116% | 98% | 106% | 105% | 106% | 107%
3 | CN=C1C=CC(=C(c2ccc(N(C)C)cc2)c2ccc(N(C)C)cc2)C=C1 | -10.9% (active) | 0.425% (active) | -38.5% (active) | 17.4% | 7.52% (active) | -15.6% (active) | -12.7% (active) | -42.2% (active) | 32.6% | 10.9%
4 | O=S(=O)(Cc1ccccc1)c1nc2ccccc2s1 | 17% | 20.4% | 88.8% | 102% | 63.7% | 101% | 61.1% | 79.2% | 96.2% | 96.5%
5 | CCOC(=O)c1nnn(-c2ccccc2)c1C1=CN(C)CCC1 | 88.8% | 113% | 102% | 99.9% | 99.9% | 97.2% | 104% | 100% | 91.9% | 102%
6 | Cc1nc(Nc2ccc(NC(=S)Nc3ccccc3)cc2)nc2nc(Nc3ccc(S(=O)(=O)O)cc3)[nH]c(=O)c12 | 47.5% | 79.2% | 49.8% | 103% | 113% | 98.3% | 72% | 139% | 111% | 106%
7 | CCCCn1c(=O)[nH]c(N)c(C(c2ccc(F)cc2)c2c(N)[nH]c(=O)n(CCCC)c2=O)c1=O | 42% | 50% | 66.5% | 94.4% | 64.6% | 80.6% | 78.8% | 54% | 81.1% | 96.7%
8 | O=c1[nH]nc(-c2ccc(Cl)cc2)cc1Cc1ccccc1 | 62.5% | 41.1% | 83% | 94.1% | 95.1% | 99.1% | 40.9% | 104% | 103% | 98.4%
9 | COc1cc(NC(=O)c2cc(O)c(CC=C(C)C)c(O)c2)cc2c1O[C@]1(C)CC[C@@H](O)C(C)(C)[C@H]1C2 | 14.1% | -29.3% (active) | 54% | 61.8% | 51.5% | 21.5% | 52.5% | 31.6% | 13.1% | 96.4%
10 | CCNCCNc1cc(-c2cccc(C(F)(F)F)c2)c(C#N)c2nc3ccccc3n12 | -37.5% (active) | -29.3% (active) | -39.7% (active) | -79.3% (active) | -83% (active) | -97.2% (active) | -74.2% (active) | -86.7% (active) | -48.3% (active) | -55% (active)
11 | CCOC(=O)Cc1csc2nc(-c3ccccc3)nn12 | 98.8% | 113% | 98.3% | 92.9% | 105% | 115% | 104% | 117% | 103% | 104%
12 | CCCCNCC(=O)Nc1ccc(C(=O)OCC)cc1 | 87% | 94% | 104% | 109% | 114% | 105% | 105% | 113% | 108% | 107%
13 | N#Cc1c(-c2ccc(C(F)(F)F)cc2)cc(N2CC(O)C2)n2c1nc1ccccc12 | 73.5% | 78.8% | 19.4% | 77.5% | -29.8% (active) | 18.8% | 60.9% | 48.4% | 17.8% | 38.3%
14 | CCC(C)NCc1ccccc1 (stereo not given) | 104% | 95.7% | 102% | 114% | 109% | 101% | 109% | 104% | 105% | 98.1%
15 | Nc1nc(N)c(-c2ccc(Cl)cc2)c(/C=C/c2ccc([N+](=O)[O-])cc2)n1 | 44% | 67% | 89.2% | 108% | 77.3% | 114% | 22.4% | 75.9% | 60.5% | 68.3%
16 | Nc1ccn(C2OC(F)(CO)C(O)C2F)c(=O)n1 (stereo not given) | 90.4% | 106% | 22.4% | 97.4% | 73.2% | 33.4% | 49.8% | 66.8% | 78.8% | 18.4%
17 | C[C@@H]1C(=O)N(C[C@H](Cc2ccccc2)N(Cc2ccccc2)Cc2ccccc2)[C@]1(Cc1ccccc1)C(=O)OC(C)(C)C | 56.2% | 36.8% | 66.7% | 109% | 28.8% | 73.1% | 77.5% | 54.5% | 73% | 69%
18 | CC(=O)Nc1ccc2c(c1)Cc1c(F)cccc1-2 | 98.2% | 94.1% | 95.2% | 106% | 106% | 115% | 98.8% | 105% | 115% | 107%
19 | Clc1ccc2[nH]c3c(NCCCN4CCOCC4)ncnc3c2c1 | -24.2% (active) | 52.6% | 66.5% | 90.8% | 77.5% | 81.5% | 63.1% | 85.3% | 102% | 65.9%
20 | Nc1c(-c2nc3ccccc3c(=O)[nH]2)nnn1-c1ccc(Cl)cc1 | 56.2% | 90.6% | 56.1% | 97.8% | -4.08% (active) | 68.5% | 83% | 89.2% | 51.1% | 56.4%
21 | C=C(C)C1CCC(=C)C2CCC3(C)OC12/C=C(/COC(C)=O)CCC3O (stereo not given) | 74.6% | 235% | 103% | 105% | 127% | 119% | 151% | 124% | 177% | 105%
22 | CSc1nc2sc3cc(Cl)ccc3n2c(=N)c1C#N | 56.8% | 83.5% | 56.9% | 107% | 45.4% | 72.4% | 96.7% | 101% | 24.8% | 58.4%
23 | CCCCCCNC(=O)c1cc(NCc2cc(O)ccc2O)ccc1O | 7.38% (active) | -12.3% (active) | 30.9% | 77.5% | 66.5% | 74.5% | 70.7% | 27.4% | 70.5% | 59.2%
24 | c1ccc(-c2oc3ccccc3c2-c2ccccc2)cc1 | 57.3% | 107% | 102% | 105% | 96.7% | 101% | 87.8% | 100% | 110% | 110%
25 | CCc1c(C(=O)N[C@@H]2c3cc(Cl)ccc3CC[C@@H]2O)[nH]c(C)c1C(C)=O | 52.5% | 59.7% | 71.4% | 97.9% | 95.9% | 74.4% | 59% | 81.8% | 77.5% | 82.7%
26 | Cc1ccc(Nc2ccc(Nc3ccc(C)cc3S(=O)(=O)O)c3c2C(=O)c2ccccc2C3=O)c(S(=O)(=O)O)c1 | 108% | 87.8% | 97.6% | 106% | 102% | 111% | 114% | 95.5% | 88.7% | 102%
27 | CC(=O)NCC(=O)Nc1ccc(-c2nnc3ccccn23)nc1.CC(=O)NCC(=O)Nc1ccc(-c2nnc3ccccn23)nc1.[Pt+2] | 104% | 108% | 94.3% | 114% | 119% | 112% | 106% | 107% | 104% | 106%
28 | CC(C)CCC[C@@H](C)[C@H]1CCC2C3=CCn4c(=O)ccc(=O)n4C3CC[C@@]21C (stereo not given in full) | -34.6% (active) | -41.5% (active) | -39.7% (active) | -84.3% (active) | -32.4% (active) | -100% (active) | -82.4% (active) | -96.5% (active) | -12.2% (active) | -28.7% (active)
